Data as given in PubChem BioAssay (NCI).
The panel holds about 83,000 compounds, 20% with a hit somewhere; the sample as a whole holds those more often.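 Each cell line was grown in a 96-well plate and treated with one concentration of compound for 48 hours. Values below 10 were considered active.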 Values without a mark were called inactive. Active and inactive are the calls of the source.

Key:
Experiment in all cases: NCI-60 one-dose screen, 48 h (100 = growth as untreated, 0 = no growth, -100 = all killed)
Settings in all cases: 10 µM unless noted
RPMI-8226 leukemia = tested on: RPMI-8226 leukemia
OVCAR-5 ovarian = tested on: OVCAR-5 ovarian
SK-OV-3 ovarian = tested on: SK-OV-3 ovarian
IGROV1 ovarian = tested on: IGROV1 ovarian
OVCAR-3 ovarian = tested on: OVCAR-3 ovarian
HS 578T breast = tested on: HS 578T breast
NCI/ADR-RES ovarian = tested on: NCI/ADR-RES ovarian
T-47D breast = tested on: T-47D breast
OVCAR-8 ovarian = tested on: OVCAR-8 ovarian
OVCAR-4 ovarian = tested on: OVCAR-4 ovarian

Row | SMILES | growth (RPMI-8226 leukemia) | growth (OVCAR-5 ovarian) [%] | growth (SK-OV-3 ovarian) [%] | growth (IGROV1 ovarian) | growth (OVCAR-3 ovarian) | growth (HS 578T breast) [%] | growth (NCI/ADR-RES ovarian) | growth (T-47D breast) | growth (OVCAR-8 ovarian) | growth (OVCAR-4 ovarian)
1 | O=C(Nc1ccccc1O)c1ccc(Oc2cccc(C(=O)Nc3ccccc3O)c2)cc1 | 8.97% (active) | 50.7 | 26.6 | 18.6% | 27.3% | 40.6 | 5.02% (active) | 26.1% | – | –
2 | O=CCCCC(O)C=O (stereo unspecified) | – | 106 | 104 | 108% | 109% | 98.1 | 99.2% | 95.9% | 106% | 103%
3 | COc1cc2nc(NC3CCC3)nc(NC3CCN(C(C)C)CC3)c2cc1OC | -7.43% (active) | 97.2 | – | 75.1% | 85.7% | 66.2 | 96.9% | -7.17% (active) | – | –
4 | COc1ccc(CSc2nnc(SCC(=O)Nc3ccc(Cl)cc3)s2)cc1 | – | 90.6 | 103 | 63.6% | 91.2% | 75.6 | 47.6% | 67.2% | 84.4% | 84.7%
5 | CCOC(=O)c1sc(-c2ccc(OS(=O)(=O)c3cccs3)c(C=O)c2)nc1C | – | 33.1 | 123 | -36.2% (active) | -9.03% (active) | 11.2 | -2.63% (active) | 19.1% | -5.05% (active) | 4.5% (active)
6 | O=Nc1c(O)ccc2ccccc12.O=Nc1c(O)ccc2ccccc12.O=Nc1c([O-])ccc2ccccc12.[Fe+3] | – | 109 | 112 | 91.1% | 102% | 113 | 104% | 104% | 98.4% | 104%
7 | CCN1C(=O)N(CC)C2C1NN=c1s/c(=C3\C(=O)N(CC(C)(C)C)c4ccccc43)c(=O)n12 (stereo unspecified) | 36.7% | 51.1 | – | 24.1% | -18.4% (active) | – | 11.3% | 58.1% | – | 27.6%
8 | O=C(CSc1ncccc1C(=O)O)Nc1ccc(Oc2ccccc2)cc1 | – | 108 | 100 | 104% | 109% | 92 | 100% | 103% | 103% | 89.4%
9 | CCCSC1=NC2C(N(CC)C(=O)N2CC)N1/N=C/C=C/c1ccccc1[N+](=O)[O-] (stereo unspecified) | – | 48 | – | 29.9% | -15.8% (active) | 18.5 | 13.4% | 64.1% | 33.7% | –
10 | CN1C(=O)N(C)C2C1NN=c1s/c(=C\c3c[nH]c4ccccc34)c(=O)n12 (stereo unspecified) | – | 42.7 | – | 18.7% | 8.1% (active) | 18.7 | 15.6% | 82.6% | 24.1% | 103%
11 | COc1ccc2[nH]c(O)c(N=NC(=O)c3oc4ccccc4c3C)c2c1 | – | 41.7 | – | 6.33% (active) | -65.5% (active) | 25.5 | 30.5% | -39.2% (active) | 37.8% | -52.8% (active)
12 | O=C(/C=C/c1ccccn1)c1ccc(OCc2nnc(-c3ccc(Cl)cc3)o2)cc1 | – | 89.6 | 26.8 | -22.6% (active) | 18.6% | 65.7 | 42.5% | -13.7% (active) | 20.8% | 31%
13 | CN1C(=O)N(C)C2C1NN=c1s/c(=C\c3ccc([N+](=O)[O-])cc3)c(=O)n12 (stereo unspecified) | – | 86.1 | – | 57.4% | 22.7% | 67.5 | 61.5% | 66.5% | 81.1% | 82.2%
14 | Clc1ccc(-c2nnc(COc3ccc(C4=NNC(c5ccco5)C4)cc3)o2)cc1 (stereo unspecified) | – | 95 | 98.2 | 85.4% | 91.3% | 95.7 | 72.6% | 25.7% | 96.6% | –
15 | CC(=S)NC(=O)C(=O)/C=C1/NC(=O)C(=O)S1 | – | 107 | 122 | 109% | 122% | 107 | 103% | 107% | 106% | 106%
16 | O=Cc1cc2ccccc2nc1Nc1nccs1 | 64% | 85.6 | – | 42.6% | 55.2% | 91.9 | 77% | 77.5% | – | 75.8%
17 | CCOC(=O)c1ccc2[nH]c(-c3ccccc3)cc(=O)c2c1 | 88.2% | 101 | 112 | – | 106% | 104 | 102% | 105% | – | –

Row | SMILES | growth (RPMI-8226 leukemia) | growth (OVCAR-5 ovarian) [%] | growth (SK-OV-3 ovarian) [%] | growth (IGROV1 ovarian) | growth (OVCAR-3 ovarian) | growth (HS 578T breast) [%] | growth (NCI/ADR-RES ovarian) | growth (T-47D breast) | growth (OVCAR-8 ovarian) | growth (OVCAR-4 ovarian)
18 | NS(=O)(=O)c1ccc(CCN=C=S)cc1 | – | 85.5 | 122 | 25.6% | -18.6% (active) | 39.7 | 83.6% | – | 30.1% | 42.8%
19 | COC(=O)[C@H]1CCCN1C(=O)[C@H]1CCCN1C(=O)[C@H](Cc1c[nH]c2ccccc12)NC(=S)Nc1cc(C(F)(F)F)cc(C(F)(F)F)c1 | – | 71.1 | 85.2 | 44.6% | 63.7% | 44.8 | 93.2% | 56.5% | 68.5% | 62%
20 | CCOC(=O)CSc1c(-c2ccccc2)c2cc(Cl)ccc2[nH]c1=O | – | 105 | 107 | 99.1% | 106% | 84.2 | 84.3% | 98.1% | 115% | 89.1%
21 | CN=c1ccc2nc3ccc(N)cc3sc-2c1 | – | 24.6 | 30.1 | 22.3% | 10.8% | 59 | 5.34% (active) | 20.1% | 2.77% (active) | -11.2% (active)
22 | O=C1/C(=C/c2ccc(O)cc2)COc2ccc(O)cc21 | 8.89% (active) | 104 | – | 97.3% | 108% | 98.5 | 98.7% | 103% | – | –
23 | S=C1CCCC(=S)N1 | – | 100 | 91.6 | 107% | 112% | 99.8 | 99.5% | – | 105% | 104%
24 | CC(C)c1ccc(S(=O)(=O)NC(=O)NC2CCCC2)cc1 | 105% | 97.4 | – | 105% | 110% | 103 | 105% | 98.9% | – | 97.2%
25 | COc1ccc(C2C3=C(COC3=O)N(CCO)c3cc4c(cc32)CCC4)cc1OC (stereo unspecified) | 33.4% | 57.3 | 24.8 | 24.2% | -18.6% (active) | 21.1 | 31.3% | 22.6% | – | –
26 | CCOC(=O)c1sc(-c2ccc(OS(=O)(=O)C[C@]34CCC(CC3=O)C4(C)C)c(C=O)c2)nc1C | – | 46.9 | 46 | -21.8% (active) | -5% (active) | 31.6 | 11% | – | 11.6% | 18.6%
27 | CCOC(=O)c1sc(-c2ccc(OS(=O)(=O)c3ccc(Br)s3)c(C=O)c2)nc1C | – | 61.2 | 97.2 | 3.38% (active) | -1.81% (active) | 27.6 | -8.08% (active) | 30.8% | 3.64% (active) | 7.2% (active)
28 | COc1ccc(-c2nnc(COc3ccc(C(=O)/C=C/c4ccco4)cc3)o2)cc1 | – | 97.7 | 92.8 | 87.6% | 64.1% | 92.6 | 89.2% | 80.6% | 73.9% | 67.9%
29 | O=C(CN1C=NC2C(N3CCOCC3)=NC=NC21)c1ccc(Br)cc1 (stereo unspecified) | – | 99 | – | 95.6% | 108% | 102 | 103% | 101% | 100% | 97%
30 | CC1CCCCN1CCCNC(=O)c1ccc2c(c1)sc1nc(-c3ccc(F)cc3)cn12 (stereo unspecified) | 86% | 100 | 99.7 | 93.8% | 105% | 98.5 | 87.6% | 93.4% | – | –
31 | CN1C(=O)N(C)C2C1NN=c1s/c(=C\c3ccc(Cl)cc3Cl)c(=O)n12 (stereo unspecified) | – | 32.5 | – | 16.4% | 3.93% (active) | 23 | 14.9% | 72.1% | 27.2% | 36.9%
32 | O=C(NC1C(O)OC(CO)C(O)C1O)NS(=O)(=O)c1ccc(Cl)cc1 (stereo unspecified) | – | 99.7 | 105 | 107% | 112% | 98.7 | 105% | 91.3% | 102% | –
33 | NCCOc1ccccc1/C=C1\c2ccccc2-c2ccc([N+](=O)[O-])cc21 | -48.6% (active) | 22.3 | – | 23.8% | -49.8% (active) | 26.3 | 23.5% | 12.5% | – | 30.3%
